Only some compounds are listed: those with a hit (about 19% of all), similar ones and a draw of the others.
ELG1 DNA repair: inhibitors of ELG1-dependent DNA repair in HEK293T cells; Potency, µM (highest dose often 46.1 µM), inactives show at the highest dose activity change, negative = inhibition, most hits filed as inhibitors; actives 2.3% (n = 330,000); AID 504467; HEK293T ELG1-luciferase reporter, luminescence, 16 h; DNA damage induced by 5-fluorouridine; note: potency is the fitted concentration of half-maximal effect; nearly all actives have a fitted effect of over 55% in size
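DMSO vehicle served as the neutral condition. Each well held 2,000 cells given 5-fluorouridine plus compound; after 16 hr at 37 °C/5% CO2, ONE-Glo was added and luciferase measured 30 min later.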
TDP1 cell noCPT: qHTS for Inhibitors of human tyrosyl-DNA phosphodiesterase 1 (TDP1): qHTS in cells in absence of CPT; DT40 Tdp1-/- hTDP1 cells, no CPT, ATP luminescence, 48 h; Potency, µM (top dose mostly 46.2 µM), without a hit: at the top dose activity change, negative = growth inhibition, hits mostly inhibitors; actives 15% (n = 420,000); note: potency is the fitted concentration of half-maximal effect; nearly all actives have a fitted effect of over 55% in size
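Growth of hTDP1-complemented DT40 Tdp1-knockout cells is measured by ATP luminescence after at least 48 hr compound exposure at 37 °C, with DMSO substituting for the 20 nM CPT used in the parallel screen.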
IL-1B inflam inh: blocks inflammasome-driven IL-1 beta release. activity change, % at 57.5 µM. THP-1 LPS/ATP IL-1B secretion, AlphaLISA, 16 h; active compounds read low. actives 4.7% (n = 360,000); in the data active = activity change below about -50%; inconclusive = mostly about -30% to -49%
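Secreted IL-1B measured by AlphaLISA bead assay after 16 h compound exposure of THP-1 cells; compounds (final up to 57.5 uM) added 1 h before LPS (250 ng/mL) and ATP (1.25 mM) stimulation; lower signal means less secretion.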
TDP1 cell CPT: DT40-hTDP1 cell growth loss with CPT; chicken DT40 Tdp1-/-;hTDP1 cells + 20 nM CPT, ATP luminescence, 48 h; actives 12% (n = 420,000); Potency, µM (series often up to 46.2 µM), inactives show top-dose activity change, negative = growth inhibition, most hits filed as inhibitors; AID 686979; note: potency is the fitted concentration of half-maximal effect; nearly all actives have a fitted effect of over 55% in size
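Cell growth measured by CellTiter-Glo luminescence after a minimum 48 h, 37 C compound exposure with 20 nM CPT in Tdp1-knockout DT40 cells stably expressing hTDP1, seeded 400/well; qHTS titration format.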
TDP1 block: inhibitors of human tyrosyl-DNA phosphodiesterase TDP1; recombinant TDP1, AlphaScreen DNA substrate cleavage; AID 485290; Potency, µM (highest dose often 130 µM), without a hit: top-dose activity change, negative = inhibition, actives largely listed as inhibitors; Q9NUW8; actives 0.28% (n = 350,000); note: potency is the fitted concentration of half-maximal effect; nearly all actives have a fitted effect of over 40% in size
Target sequence (Q9NUW8 whole entry, looked up): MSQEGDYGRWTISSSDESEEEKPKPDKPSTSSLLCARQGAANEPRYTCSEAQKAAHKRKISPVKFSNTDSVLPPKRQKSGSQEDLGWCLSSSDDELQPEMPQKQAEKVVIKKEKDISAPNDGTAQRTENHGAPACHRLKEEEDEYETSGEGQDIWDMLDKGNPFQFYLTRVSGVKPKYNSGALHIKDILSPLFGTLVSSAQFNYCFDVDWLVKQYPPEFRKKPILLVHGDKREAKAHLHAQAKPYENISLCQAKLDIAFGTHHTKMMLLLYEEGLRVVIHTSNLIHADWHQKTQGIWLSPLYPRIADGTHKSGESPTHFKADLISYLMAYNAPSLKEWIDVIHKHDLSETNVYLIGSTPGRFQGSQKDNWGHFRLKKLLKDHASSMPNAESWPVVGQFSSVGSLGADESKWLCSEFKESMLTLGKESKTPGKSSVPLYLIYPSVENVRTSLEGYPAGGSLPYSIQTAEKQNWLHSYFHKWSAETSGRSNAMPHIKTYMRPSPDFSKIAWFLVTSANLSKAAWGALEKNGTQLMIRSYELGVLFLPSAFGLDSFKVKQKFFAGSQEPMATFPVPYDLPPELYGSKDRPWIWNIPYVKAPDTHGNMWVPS
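Recombinant E. coli-expressed Tdp1 (1 nM) preincubated with compound 15 min at RT, then 5'-biotin/3'-phosphotyrosine-FITC DNA substrate (15 nM) added for 5 min. AlphaScreen beads (10 ug/ml) added, 10 min RT; tyrosine-FITC cleavage read as signal loss.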
Giardia killer: kills Giardia lamblia; AID 540267; Giardia lamblia trophozoite viability; actives 0.15% (n = 340,000); activity change, % at 7.66 µM, hits read low; in the data active = activity change below about -80%; inconclusive = between about -30% and that limit;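 note: parasites exposed to compound for two days anaerobically before the ATP read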
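Viability, read as ATP luminescence: trophozoites at 100 cells/well, compound added, 48 hrs anaerobic at 37 deg C, then 15-30 min room-temperature development before reading.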
Active calls of the source: *; ? = inconclusive; . = not tested or not shown; [ ] = another dose, or the depositor's remark. Unless noted, calls come from the whole dose curve; as a rule, active = well fitted curve in the direction sought with a large enough effect; inconclusive = small, poorly fitted or top-dose-only effect, or another doubt; inactive = no such curve, though single readings can be large; an effect the other way counts as inactive or inconclusive. % is set by controls: 0 for no effect and ±100 for the full control effect.

SMILES	ELG1 DNA repair	TDP1 cell noCPT	IL-1B inflam inh	TDP1 cell CPT	TDP1 block	Giardia killer
O=C(c1cccc(Cl)c1)N1CCC2CC1c1cc(-c3ccccc3)ccc12 (centres undefined)	.	?	2	?	.	9
O=C(/C=C/c1ccco1)Nc1cc(Cl)ccc1C(=O)O	21%	?	0	?	-8%	-8
COc1ccc(NC(=O)c2c(-c3ccc(C)cc3)nnc3ccccc23)cc1Cl	.	-14%	.	6%	5%	.
COc1ccc(-c2noc(-c3ccc(N4CCCC4)c([N+](=O)[O-])c3)n2)cc1OC	.	-16%	.	?	3%	.
Cc1cc(/C=N/Nc2ccc([N+](=O)[O-])cn2)c(C)n1-c1ccccc1	?	?	7	18µM*	5%	-5
CCc1cccc(NC(=O)CSc2ncc3c(n2)-c2ccccc2N(CC)S3(=O)=O)c1	.	-30%	.	-32%	0%	.
COc1cccc(/C(O)=C2/C(=O)C(=O)N(c3cc(C)on3)C2c2cccs2)c1 (centres undefined)	6%	3.7µM*	1	?	0%	18
COC(=O)C1=C(C)NC(C)=C(C(=O)OCC2CCCO2)C1c1cccc(Br)c1 (centres undefined)	?	?	?	?	1%	25
CCOC(=O)C1CN(S(=O)(=O)c2ccc(OC)cc2)c2ccccc2O1 (centres undefined)	-7%	-18%	45	6%	.	-6
CC(=O)c1ccc(S(=O)(=O)N2CCN(C(=O)c3ccc(-n4nc(C)c(Cl)c4C)cc3)CC2)cc1	?	13µM*	-14	16µM*	3%	8
COC(=O)[C@@]12CCCN1[C@H](c1ccc(-c3ccccc3)cc1)[C@H]1C(=O)N(C)C(=O)[C@H]12	-11%	?	4	?	3%	-9
Cc1cc(=S)c2ccccc2[nH]1	-16%	-15%	-86*	?	1%	22
CC1(c2ccc(Cl)cc2)CC(C)(C)N(C(=O)c2cccc(F)c2)c2ccccc21 (centres undefined)	.	18µM*	.	?	0%[12.3 µM]	.
O=C(Nc1ccc([N+](=O)[O-])cc1)Nc1ccc2c(c1)OCCO2	?	15µM*	-68*	?	5%	3
CCOC(=O)C1=C(CN2CCN(C(=O)c3ccco3)CC2)NC(=O)NC1c1ccc(C)cc1 (centres undefined)	-1%	-22%	17	-9%	4%	12
CC(C)(C)C(c1nc2ccccc2[nH]1)n1c(-c2cc(Cl)cc(Cl)c2)nc2ccccc21 (centres undefined)	.	16µM*	0	?	.	.
COc1ccc(-c2ccc(OC)c(C3C4C=CCCC4(C)C(=O)N3Cc3ccccc3)c2)cc1OC (centres undefined)	.	.	.	.	15%	-22
Cc1cc(C)c(NC(=O)CNC(=O)c2ccc3ncsc3c2)c(C)c1	0%	-16%	-14	-1%	-2%	2
CCN(CC)C(=O)[C@H]1C[C@H](CC(=O)NC/C=C(\C)CCC=C(C)C)C(=O)N2CCc3c([nH]c4cc(CCC(=O)N(C)C)ccc34)[C@]12C	?	15µM*	?	16µM*	6%[56.1 µM]	-26
C=CCOc1ccc(/C=C/C(=O)OCC(=O)N2CCN(S(=O)(=O)c3ccc(C)cc3C)CC2)cc1	.	7.3µM*	15	?	.	0
CCC1(C)CC2(CCCN(CCC(=O)c3ccccc3)C2)CCO1 (centres undefined)	-11%	3.3µM*	1	3.7µM*	5%	0
COc1ccc(CCNC(=O)c2cc(-c3cc(C)ccc3O)n[nH]2)cc1OC	23µM*	?	?	?	6%	-10
CCN1CCCc2cc(CN(CCN3CCOCC3)C(=S)Nc3ccccc3C)ccc21	9%	1%	25	-18%	5%	15
CN(Cc1ccccc1)Cc1nc2c([nH]1)c(=O)n(C)c(=O)n2C	?	-24%	17	?	2%	14
O=C(CCN1C(=O)c2ccccc2S1(=O)=O)Nc1ccccc1O	-7%	-3%	13	4%	-4%	-16
SMILES	ELG1 DNA repair	TDP1 cell noCPT	IL-1B inflam inh	TDP1 cell CPT	TDP1 block	Giardia killer
Cc1ccc(-n2ncc3c(Nc4cccc(C)c4)ncnc32)cc1	.	.	.	.	1%	.
NC1=NC2(CCCCC2)N(c2cccc(Cl)c2)C(N)=N1	0%	0.46µM*	-12	10µM*	4%	-1
COc1ccc(NC(=S)Nc2ccccn2)cc1	?	?	-13	?	3%	7
Fc1ccc(CN(Cc2ccccc2)C(c2cccs2)c2nnnn2C2CCCCC2)cc1 (centres undefined)	-5%	16µM*	-28	?	2%	-13
Cc1ccc(-n2ncc3c(NC4CCCCCC4)ncnc32)cc1Cl	.	?	.	?	5%	.
CCOC(=O)c1cnc2cc(C)nn2c1C	10%	-17%	6	10%	2%	13
CCN1CCN(CCCN(Cc2ccco2)C(=S)Nc2ccc(Cl)c(C)c2)CC1	-1%	?	-13	-15%	1%	-1
COc1ccc(NC(=O)c2cccc3c(-c4cnn(C)c4)coc23)cc1	.	23µM*	?	?	.	.
COc1ccc(N(CC(=O)N2CC=C(c3ccccc3)CC2)S(=O)(=O)c2c(C)noc2C)cc1	?	23µM*	9	?	5%	3
COc1ccccc1CNC(=O)CCc1nnc2ccc(NCCCN3CCCC3=O)nn12	12%	-1%	5	-30%	0%	3
COc1ccc(OC)c(-c2noc(N3CCN(c4ccc(Cl)cc4)CC3)n2)c1	.	15µM*	.	?	10%	.
CCC(C)(C)C1CCC2(CC1)NC(=O)N(CC(=O)N1CCN(c3ccccc3OC)CC1)C2=O (centres undefined)	.	21µM*	-13	21µM*	.	.
O=C(CCS(=O)(=O)c1cc(Br)cc2c1N(C(=O)C1CC1)CC2)NCc1ccccc1Cl	.	-16%	.	1%	-2%	.
Cc1csc(NC(=O)CCS(=O)(=O)c2ccc(Br)cc2)n1	-4%	23µM*	15	?	-10%	-9

Screens deposited in PubChem by National Center for Advancing Translational Sciences (NCATS).
